Unmarked numbers belong to inactive results. Activity calls are given as the source filed them. Rule as the data show it, unless noted: active = inhibition above about 28%; inactive = the rest.

Assay [1] addresses Nuclear receptor coactivator 3 (Homo sapiens) (UniProt Q9Y6Q9). Put plainly: NCOA3 GAL4-fusion reporter inhibition – cell-based, luminescence, quadruplicate, confirmation (AID 588792;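 active = mean inhibition over 43.08%, the solvent-only control mean plus 3 SD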;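 also: 0% = DMSO treated cells and 100% = gossypol at 36 µM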). Particulars: HEK293 GAL4-SRC3 luciferase reporter, at 3.6 µM, active compounds read high. A general note: Reporter assays use an easily measured gene product as a stand-in for the process of interest.
For assay [2], the system named is transactivating tegument protein VP16 (Human herpesvirus 1), Gal4-VP16 luciferase reporter. Put plainly: repression of VP16-driven luciferase reporter – cell-based, luminescence, high throughput, counter-screen for SRC3 inhibitor project (AID 588794; in the data active = inhibition above about 30%). Particulars: mammalian cells, at 3.6 µM, active compounds read high.
Assay [3] in a line: StAR promoter reporter inhibitors, counter-screen for LRH-1 inverse agonist project, cell-based, luminescence, high throughput (AID 651611). Particulars: StAR promoter luciferase reporter counterscreen, at 3.6 µM, active compounds read high. (In general: The purpose of a counterscreen is to sort out artefacts and off-target activity.)
The target of assay [4] is Nuclear receptor subfamily 5 group A member 2 (Homo sapiens) (UniProt O00482). Put plainly: NR5A2 activity suppression in reporter cells – cell-based, luminescence, confirmation (AID 651613; in the data active = inhibition above about 42%;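 also: HEK293T cells co-transfected with LRH-1 and StAR promoter luciferase reporter; 0% = vehicle wells and 100% = parental cells lacking receptor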). Particulars: cell-based LRH-1 luciferase reporter, inverse agonism; at 3.6 µM; active compounds read high.
For assay [5], the target named is Steroidogenic factor 1 (Homo sapiens) (UniProt Q13285). In words: inverse agonism at SF1 nuclear receptor – cell-based, luminescence, high throughput, counter-screen for LRH-1 inverse agonist project (AID 651614; in the data active = inhibition above about 44%;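 also: cells cotransfected with StAR promoter reporter and SF1 expression vector; 0% = vehicle on cells with receptor and 100% = vehicle on cells lacking receptor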). Particulars: cell-based SF1 luciferase reporter, at 3.6 µM, active compounds read high.
Assay [6] in a line: compounds suppressing VP16-driven luciferase signal – cell-based, luminescence, high throughput, counter-screen for LRH-1 inverse agonist project (AID 651615; in the data active = inhibition above about 33%). Particulars: Gal4-VP16 luciferase reporter cells, at 3.6 µM, active compounds read high.

Chain of Nuclear receptor coactivator 3 (Homo sapiens) (Q9Y6Q9 whole entry, looked up, the tested form may be a part): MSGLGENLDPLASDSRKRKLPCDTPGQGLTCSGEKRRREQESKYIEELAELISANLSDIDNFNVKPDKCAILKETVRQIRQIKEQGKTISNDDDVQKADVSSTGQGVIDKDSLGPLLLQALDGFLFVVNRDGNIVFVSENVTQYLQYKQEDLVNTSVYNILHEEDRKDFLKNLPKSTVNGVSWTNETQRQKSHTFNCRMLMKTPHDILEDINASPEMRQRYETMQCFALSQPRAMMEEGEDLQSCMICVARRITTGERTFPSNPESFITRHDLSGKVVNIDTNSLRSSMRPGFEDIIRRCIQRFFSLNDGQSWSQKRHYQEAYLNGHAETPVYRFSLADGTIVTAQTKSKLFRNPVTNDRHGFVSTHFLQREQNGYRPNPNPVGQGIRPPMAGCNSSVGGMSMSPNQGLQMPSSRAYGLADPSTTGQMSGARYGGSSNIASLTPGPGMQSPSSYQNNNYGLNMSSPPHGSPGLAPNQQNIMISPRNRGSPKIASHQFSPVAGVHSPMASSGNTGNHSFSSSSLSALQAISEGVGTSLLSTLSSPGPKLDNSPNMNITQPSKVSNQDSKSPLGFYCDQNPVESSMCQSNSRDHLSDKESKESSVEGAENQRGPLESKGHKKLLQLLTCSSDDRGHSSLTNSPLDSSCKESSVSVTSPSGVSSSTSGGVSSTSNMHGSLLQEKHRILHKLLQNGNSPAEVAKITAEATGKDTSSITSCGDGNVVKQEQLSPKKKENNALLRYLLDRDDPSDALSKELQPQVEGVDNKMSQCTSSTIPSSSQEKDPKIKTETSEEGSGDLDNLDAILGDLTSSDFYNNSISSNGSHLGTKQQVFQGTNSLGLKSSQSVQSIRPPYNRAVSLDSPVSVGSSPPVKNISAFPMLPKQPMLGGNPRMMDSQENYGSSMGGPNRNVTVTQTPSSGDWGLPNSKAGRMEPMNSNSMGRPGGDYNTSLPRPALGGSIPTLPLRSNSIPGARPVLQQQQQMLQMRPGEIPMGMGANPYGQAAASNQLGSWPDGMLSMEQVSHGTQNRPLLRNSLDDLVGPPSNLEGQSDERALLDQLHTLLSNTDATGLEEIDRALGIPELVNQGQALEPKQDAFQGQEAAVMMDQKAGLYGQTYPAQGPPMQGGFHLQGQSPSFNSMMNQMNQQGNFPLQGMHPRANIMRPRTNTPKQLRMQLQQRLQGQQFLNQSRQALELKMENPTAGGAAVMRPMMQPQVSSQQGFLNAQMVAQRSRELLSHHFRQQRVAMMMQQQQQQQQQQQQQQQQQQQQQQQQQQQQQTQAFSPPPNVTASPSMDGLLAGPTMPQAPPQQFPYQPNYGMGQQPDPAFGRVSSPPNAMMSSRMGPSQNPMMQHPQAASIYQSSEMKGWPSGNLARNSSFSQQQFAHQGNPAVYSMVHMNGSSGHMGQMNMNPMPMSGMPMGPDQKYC
Chain of Nuclear receptor subfamily 5 group A member 2 (Homo sapiens) (O00482 whole entry, looked up): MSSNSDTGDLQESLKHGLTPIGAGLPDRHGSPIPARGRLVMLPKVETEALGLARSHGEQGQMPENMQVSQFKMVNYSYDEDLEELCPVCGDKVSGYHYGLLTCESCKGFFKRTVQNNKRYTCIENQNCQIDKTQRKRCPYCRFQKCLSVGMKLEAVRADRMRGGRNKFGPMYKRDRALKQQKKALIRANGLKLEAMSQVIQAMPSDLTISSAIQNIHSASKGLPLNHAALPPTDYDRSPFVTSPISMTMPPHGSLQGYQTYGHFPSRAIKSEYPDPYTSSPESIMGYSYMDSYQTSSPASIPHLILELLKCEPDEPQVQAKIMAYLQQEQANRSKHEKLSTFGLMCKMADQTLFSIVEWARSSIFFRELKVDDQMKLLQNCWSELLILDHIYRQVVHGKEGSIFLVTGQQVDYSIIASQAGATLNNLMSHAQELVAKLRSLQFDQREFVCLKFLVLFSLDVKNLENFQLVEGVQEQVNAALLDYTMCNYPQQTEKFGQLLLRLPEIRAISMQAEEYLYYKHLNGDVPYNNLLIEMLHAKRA
Chain of Steroidogenic factor 1 (Homo sapiens) (Q13285 whole entry, looked up, the tested form may be a part): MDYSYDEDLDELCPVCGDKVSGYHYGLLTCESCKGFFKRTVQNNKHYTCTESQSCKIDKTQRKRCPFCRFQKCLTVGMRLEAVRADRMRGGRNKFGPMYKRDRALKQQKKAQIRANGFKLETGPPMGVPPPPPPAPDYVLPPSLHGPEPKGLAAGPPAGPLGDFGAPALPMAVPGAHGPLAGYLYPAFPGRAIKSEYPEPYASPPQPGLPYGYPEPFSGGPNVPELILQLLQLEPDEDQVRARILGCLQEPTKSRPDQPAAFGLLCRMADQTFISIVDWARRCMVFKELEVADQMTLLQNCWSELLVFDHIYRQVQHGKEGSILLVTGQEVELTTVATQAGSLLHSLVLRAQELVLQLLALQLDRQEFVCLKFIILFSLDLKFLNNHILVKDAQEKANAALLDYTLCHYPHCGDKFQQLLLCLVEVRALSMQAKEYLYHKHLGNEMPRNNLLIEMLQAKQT

Consider `COC1C(=O)CCC2(CO2)C1(O)C1(C)OC1CC=C(C)C` (configuration not stated), for which the inhibition was 39.3% in assay [1]; 40.8% (active) in assay [2]; 33.8% (active) in assay [3]; 43% (active) in assay [4]; 39.6% in assay [5]; 42% (active) in assay [6].
As to `C[n+]1c2n(c3ccccc31)N=C(c1ccc(-c3ccccc3)cc1)CS2`, the inhibition in assay [1] is 36.6%; in assay [2], 52.8% (active); in assay [3], 32.7% (active); in assay [4], 87.7% (active); in assay [5] it was 78.2% (active); in assay [6], 72.8% (active).
Take `CCOc1ccc(OCc2ccc(C(=O)NN=Cc3ccc[nH]3)cc2)cc1`: the inhibition in assay [1] is 38.9%; in assay [2] it was 78.4% (active); in assay [3], 76.2% (active); in assay [4] it was 104% (active); in assay [5] it was 90.6% (active); in assay [6], 87.1% (active).
In the case of `Cc1cc(Br)c(OCc2ccc(C(=O)N/N=C/c3ccc[nH]3)cc2)c(Br)c1`, the inhibition was 51.8% (active) in assay [1]; 71.7% (active) in assay [2]; 76.5% (active) in assay [3]; 101% (active) in assay [4]; 88.5% (active) in assay [5]; 85.5% (active) in assay [6].
Consider `O=C(Nc1ccc(S(=O)(=O)Nc2ccccc2)cc1)c1ccc(CN2CCOCC2)cc1`, for which the inhibition in assay [1] is 9.71%; in assay [2], 36% (active); in assay [3] it was 21.8%; in assay [4], 56.4% (active); in assay [5], 57.4% (active); in assay [6], 57.6% (active).
As to `Cc1ccc(NC(=O)c2cc(Cl)ccc2[N+](=O)[O-])cc1C`, the inhibition in assay [1] was 27.3%; in assay [2], 18.5%; in assay [3], 16.6%; in assay [4] it was 36.5%; in assay [5] it was 34.6%; in assay [6] it was 19.6%.
Take `CCCCCCCCCCCCCCCCn1cc[n+](C)c1`: the inhibition in assay [1] is 5.39%; in assay [2], 31.6% (active); in assay [3], 36% (active); in assay [4], 65.5% (active); in assay [5], 70.5% (active); in assay [6] it was 64.4% (active).

By inhibition is commonly meant the relative decrease from the control value, in per cent.

The values above are taken from PubChem BioAssay.
